Active and inactive are the calls of the source. Calls come from the whole dose curve; as a rule, active = well fitted curve in the direction sought with a large enough effect in the repeat runs; inconclusive = weak or mixed curves; inactive = flat fitted curve, though single readings scatter. Positions of bridges follow the written chain, without caps; N, C: chain ends. Non-standard residues stand in square brackets, D forms with d. Residues, ends and D or L forms follow the SMILES beside them. pGlu = O=C1CC[C@@H](C(=O)O)N1
% is set by controls: 0 for no effect and ±100 for the full control effect.

The test is described as follows: qHTS assay to test for compound auto fluorescence at 590 nm (red) in HepG2 cell free culture (AID 720684). The conditions noted are these: cell-free medium autofluorescence, red 540/590 nm; series mostly up to 46 µM; fluorescence, % of Rose Bengal: at the top concentration. An excerpt:
U.S. Tox21 Program National Center for Advancing Translational Sciences [NCATS] NIH Chemical Genomics Center [NCGC] U.S. Environmental Protection Agency [EPA] National Institutes of Environmental Health Sciences [NIEHS] National Toxicology Program [NTP] U.S. Food and Drug Administration [FDA] Tox21 Assay Overview: Compound auto fluorescence often interferes with screening of the compound library against various biological targets and signaling pathways. Some of these compounds may have fluorophoric properties. Such properties may interfere with the assay outputs resulting in false positives and/or negatives. To decrease such complications and ensure the compound activities are relevant in terms of biological response, the Tox21 10K compound library was screened for auto fluorescence. From the fluorophores used as reporter signals in our screening assays, the auto fluorescence equivalencies of compounds against three fluorophores have been evaluated: Triamterene, Fluorescein and Rose Bengal sodium for blue, green and red fluorescence, respectively. The fluorescence intensities were measured using Excitation/Emission wavelengths at 405/460nm, 485/535nm and 540/590nm for blue, green and red labels, respectively. This assay includes the red fluorescence data.
Tox21 Assay Protocol Summary: 5 uL of culture medium (MEM containing 10% FBS) per well was dispensed into black wall/clear bottom 1536-well plates using a Multidrop Combi Dispenser (ThermoFisher Scientific, Waltham, MA). After 23 nL compound or DMSO vehicle was transferred into assay plate by a pintool work station (Kalypsys, San Diego, CA), fluorescence intensities in the assay plates were measured by an Envision (PerkinElmer, Shelton, CT) plate reader using three labels for measuring blue, green and red fluorescence at […] 460, 535 and 590nm respectively.
As to `NCCCC[C@H](NC(=O)[C@@H]1CCCN1C(=O)[C@@H]1CSSC[C@H](NC(=O)CNC(=O)CNC(=O)CN)C(=O)N[C@@H](Cc2ccc(O)cc2)C(=O)N[C@@H](Cc2ccccc2)C(=O)N[C@@H](CCC(N)=O)C(=O)N[C@@H](CC(N)=O)C(=O)N1)C(=O)NCC(N)=O` (H-GGGCYFQNCPKG-NH2; disulfide 4-9), the “fluorescence, % of Rose Bengal” value is 0.193% (inactive).

Consider `C[C@]12CC[C@@H]3c4ccc(O)cc4CC[C@H]3[C@@H]1CC[C@@H]2OP(=O)(O)O`, for which the “fluorescence, % of Rose Bengal” value is -0.0989% (inactive).

With `CC[C@H](C)[C@H](NC(=O)[C@H](Cc1ccccc1)NC(=O)[C@H](C)NC(=O)[C@H](CC(=O)O)NC(=O)[C@H](CCCCN)NC(=O)[C@H](CO)NC(=O)[C@@H]1CCCN1C(=O)[C@@H]1CCC(=O)N1)C(=O)NCC(=O)N[C@@H](CC(C)C)C(=O)N[C@@H](CCSC)C(N)=O` ([pGlu]PSKDAFIGLM-NH2), the “fluorescence, % of Rose Bengal” value was -0.235% (inactive).

`CC[C@@]1(O)C[C@H](O[C@H]2C[C@H](N(C)C)[C@H](O[C@H]3C[C@H](O)[C@H](O[C@H]4CCC(=O)[C@H](C)O4)[C@H](C)O3)[C@H](C)O2)c2c(cc3c(c2O)C(=O)c2c(O)cccc2C3=O)[C@H]1C(=O)OC`: the “fluorescence, % of Rose Bengal” value is 1.09% (inactive).

On to `CNC(C)[C@@H]1CC[C@@H](N)[C@@H](O[C@H]2[C@H](O)[C@@H](O[C@H]3OC[C@](C)(O)[C@H](NC)[C@H]3O)[C@H](N)C[C@@H]2N)O1` (stereo not given in full), for which the “fluorescence, % of Rose Bengal” value was -0.227% [at 18.6 µM] (inactive).

Take `O=C(O)CCC/C=C\C[C@@H]1[C@@H](/C=C/[C@@H](O)COc2cccc(Cl)c2)[C@H](O)C[C@@H]1O`: the “fluorescence, % of Rose Bengal” value is -0.172% (inactive).

For `CCCCCc1ccc(C)cc1O`, the “fluorescence, % of Rose Bengal” value was 0.0815% (inactive).

Consider `C=C1C(=C/C=C2\CCC[C@]3(C)[C@@H]([C@H](C)CCCC(C)(C)O)CC[C@@H]23)C[C@@H](O)C[C@@H]1O`, for which the “fluorescence, % of Rose Bengal” value is 0.0201% (inactive).

With `CN[C@@H]1[C@@H](O)[C@@H](O[C@@H]2[C@@H](O)[C@H](OC3OC(CN)=CCC3N)[C@@H](N)C[C@H]2N)OC[C@]1(C)O` (stereo not given in full), the “fluorescence, % of Rose Bengal” value was 0.0027% [at 18.6 µM] (inactive).

As for `CCCCCCCCCCCCCCCC(=O)O[C@@H]1[C@@H](O)[C@@H](O)[C@@H]([C@H](NC(=O)[C@@H]2C[C@@H](CCC)CN2C)[C@H](C)Cl)O[C@@H]1SC`, the “fluorescence, % of Rose Bengal” value was 0.205% (inactive).

Take `Oc1cc(O)cc(O)c1`: the “fluorescence, % of Rose Bengal” value was 0.0028% (inactive).

Turning to `CCCCc1cc2c(=O)c(C(=O)OC)c[nH]c2cc1OCc1ccccc1`, the “fluorescence, % of Rose Bengal” value was -0.114% (inactive).

Consider `NCCC[C@H](N)C(=O)O`, for which the “fluorescence, % of Rose Bengal” value was -0.0094% (inactive).

`C[Se]CCC(N)C(=O)O` (stereo not given): the “fluorescence, % of Rose Bengal” value was 0.254% (inactive).

As to `CO[C@@]1(NC(=O)C2SC(=C(C(N)=O)C(=O)O)S2)C(=O)N2C(C(=O)O)=C(CSc3nnnn3C)CS[C@@H]21` (stereo not given in full), the “fluorescence, % of Rose Bengal” value was -0.295% [at 18.6 µM] (inactive).

Regarding `CC(=O)[C@@]1(O)CC[C@H]2[C@@H]3C=C(Cl)C4=CC(=O)CC[C@]4(C)[C@H]3CC[C@@]21C`, the “fluorescence, % of Rose Bengal” value is -0.174% (inactive).

For `CO[C@@H]1[C@@H](O[C@@H]2O[C@H](C)[C@@H](O[C@H]3C[C@@](C)(O)[C@@H](OC(=O)CC(C)C)[C@H](C)O3)[C@H](N(C)C)[C@H]2O)[C@@H](CC=O)C[C@@H](C)[C@@H](O)/C=C/C=C/C[C@@H](C)OC(=O)C[C@H]1O`, the Potency result was “inactive”.

Take `C/C=C1\NC(=O)[C@H]2CSSCC/C=C/[C@H](CC(=O)N[C@H](C(C)C)C(=O)N2)OC(=O)C(C(C)C)NC1=O` (stereo not given in full): the “fluorescence, % of Rose Bengal” value is -0.0093% (inactive).

With `C#CCC(Cc1cnc2nc(N)nc(N)c2n1)c1ccc(C(=O)N[C@@H](CCC(=O)O)C(=O)O)cc1` (stereo not given in full), the “fluorescence, % of Rose Bengal” value is -0.0245% (inactive).

For `COC(=O)[C@H]1[C@H]2C[C@@H]3c4[nH]c5ccccc5c4CCN3C[C@H]2C[C@@H](OC(=O)c2cc(OC)c(OC)c(OC)c2)[C@@H]1OC`, the Potency result was “inactive”.

With `CC(=O)Nc1c(I)c(C(=O)N[C@H]2C(O)O[C@H](CO)[C@@H](O)[C@@H]2O)c(I)c(N(C)C(C)=O)c1I` (stereo not given in full), the “fluorescence, % of Rose Bengal” value is -0.205% [at 18.6 µM] (inactive).

With `OC[C@@H](O)C(O)[C@H](O)CO`, the “fluorescence, % of Rose Bengal” value was -0.323% (inactive).

Turning to `COc1ccc(CCNC[C@H](O)c2ccc(O)cc2)cc1OC`, the “fluorescence, % of Rose Bengal” value is -0.0054% (inactive).

As for `CCN(CC)CCOc1ccc(-c2nc3cc(Cl)ccc3s2)cc1`, the “fluorescence, % of Rose Bengal” value was 0.0212% (inactive).

For `CCOC(=O)Cc1cccc(-c2cc(CCCCCCc3ccc(O[C@H]4O[C@H](COC(C)=O)[C@@H](OC(C)=O)[C@H](OC(C)=O)[C@@H]4OC(C)=O)c(-c4cccc(CC(=O)OCC)c4)c3)ccc2O[C@H]2O[C@H](COC(C)=O)[C@@H](OC(C)=O)[C@H](OC(C)=O)[C@@H]2OC(C)=O)c1`, the “fluorescence, % of Rose Bengal” value is -0.0093% (inactive).

Consider `O=C(O)c1cccc(/C=C2/C[C@@H]3[C@@H](/C=C/[C@@H](O)C4CCCCC4)[C@H](O)C[C@@H]3O2)c1`, for which the “fluorescence, % of Rose Bengal” value is 0.419% (inactive).

As to `O=C(O)c1ccc(NC(=O)[C@H](Cc2ccc(O)cc2)NC(=O)c2ccccc2)cc1`, the “fluorescence, % of Rose Bengal” value was -0.294% (inactive).

For the compound `CC(=O)OC[C@H]1O[C@@H](O[C@H]2[C@H](O)[C@@H](OC(=O)c3ccccc3C(=O)O)[C@H](O)O[C@@H]2COC(C)=O)[C@H](O)[C@@H](OC(=O)c2ccccc2C(=O)O)[C@@H]1O`, the “fluorescence, % of Rose Bengal” value is -0.27% (inactive).

For `CNCC(O)c1ccc(OC(=O)C(C)(C)C)c(OC(=O)C(C)(C)C)c1` (stereo not given), the “fluorescence, % of Rose Bengal” value is 0.227% [at 18.6 µM] (inactive).

For `C=CCNC1=C2C[C@@H](C)C[C@H](OC)[C@H](O)[C@@H](C)/C=C(\C)[C@H](OC(N)=O)[C@@H](OC)/C=C\C=C(/C)C(=O)NC(=CC1=O)C2=O`, the “fluorescence, % of Rose Bengal” value is -0.107% (inactive).

On to `O=C(NOC[C@H](O)CO)c1ccc(F)c(F)c1Nc1ccc(I)cc1F`, for which the “fluorescence, % of Rose Bengal” value is 0.181% (inactive).

Regarding `CO[C@H]1C=CO[C@@]2(C)Oc3c(C)c(O)c4c(O)c(c5c(nc6cc(C)ccn65)c4c3C2=O)NC(=O)/C(C)=C\C=C[C@H](C)[C@H](O)[C@@H](C)[C@@H](O)[C@@H](C)[C@H](OC(C)=O)[C@@H]1C`, the “fluorescence, % of Rose Bengal” value was 0.453% (inactive).

Turning to `O=[N+]([O-])c1c(Cl)cccc1-c1c[nH]cc1Cl`, the “fluorescence, % of Rose Bengal” value was -0.0611% (inactive).

With `CN1C(=O)CN2CCc3ccccc3C2c2cc(Cl)ccc21` (stereo not given), the “fluorescence, % of Rose Bengal” value is 0.052% (inactive).

Turning to `CN(CC(=O)N1CCOCC1)Cc1c(Cl)cccc1NC(=O)c1ccccc1`, the “fluorescence, % of Rose Bengal” value is -0.0602% (inactive).

Turning to `COc1cc(C[C@@H]2NCCc3cc(O)c(O)cc32)cc(OC)c1OC`, the “fluorescence, % of Rose Bengal” value is 0.175% (inactive).

For `CN1[C@@H]2CCC[C@H]1CC(NC(=O)c1nn(C)c3ccccc13)C2` (stereo not given in full), the “fluorescence, % of Rose Bengal” value was -0.157% (inactive).

Turning to `O=C(Cc1cccs1)N[C@@H]1C(=O)N2C(C(=O)[O-])=C(C[n+]3ccccc3)CS[C@H]12`, the “fluorescence, % of Rose Bengal” value was 0.0631% (inactive).

For `Cc1cccc(C)c1N(CCCc1cccnc1)C(=O)C(C)N` (stereo not given), the “fluorescence, % of Rose Bengal” value was -0.34% (inactive).

For the compound `CCCCCCOc1ccc(C(=N)N(CCCC)CCCC)c2ccccc12`, the “fluorescence, % of Rose Bengal” value was 0.0055% (inactive).

The values are drawn from PubChem BioAssay (Tox21).
